Source: PubChem BioAssay (EPA / NIEHS)
Where a structure was tested more than once in an assay, its records may differ in their call. Calls of active or inactive are those of the source. The calls were made as follows: active = hit-call score of the fitted dose curve at least 0.9, where 1 is the maximum; inactive = score below 0.9.

Columns and labels:
[1] = ATG_CRE_CIS: Attagene CIS-FACTORIAL HepG2 Assay for human cAMP Responsive Element (CRE) binding protein 3 (AID 2282926); settings: HepG2 CRE cis-reporter, Attagene multiplexed mRNA; actives raise or lower the signal
Procedure, shortened: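 Induced reporter mRNA from a CRE cis element, measured in HepG2 among many multiplexed units at 24 h. Detection used RT-PCR plus capillary electrophoresis of fluorescent fragments; DMSO served as negative control.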

[2] = molecular target: CCAAT/enhancer-binding protein beta (Homo sapiens) (UniProt P17676); test: ATG_C_EBP_CIS: Attagene CIS-FACTORIAL HepG2 Assay for human CCAAT/Enhancer Binding Protein (C/EBP) beta (AID 2282927); settings: HepG2 Attagene cis-factorial transcription factor reporter; actives raise or lower the signal
Procedure, shortened: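 RT-PCR/capillary electrophoresis fluorescence of reporter mRNA, 24 h post-dose, in HepG2 cells carrying transfected cis-promoter reporter units. Bidirectional curve fitting against DMSO baseline captures gain or loss of signal.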

[3] = ATG_CMV_CIS: Attagene CIS-FACTORIAL HepG2 Assay for human CMV (Internal Marker) (AID 2282928); settings: HepG2 CMV promoter reporter, transcription factor profiling; actives raise or lower the signal;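 also: endpoint acts as a background internal control marker rather than a target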
Procedure, shortened: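 Readout: fluorescent reporter cDNA fragments separated by capillary electrophoresis after RT-PCR and HpaI cut. Cells: HepG2 carrying transfected cis-promoter reporter constructs, dosed 24 h. Endpoint serves as background internal-marker control, fit bidirectionally versus DMSO.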

[4] = ATG_DR4_LXR_CIS: Attagene CIS-FACTORIAL HepG2 Assay for human Liver X Receptor (LXR), DR4 submotif (AID 2282929); settings: HepG2 Attagene DR4 cis-reporter, mRNA transcription; actives raise or lower the signal
Procedure, shortened: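 Total RNA from 24 h-treated, MRTU-transfected HepG2 cells underwent reverse transcription, PCR, fluorescent primer extension and restriction digestion before capillary electrophoresis. Both increases and decreases in reporter signal were fitted against DMSO.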

[5] = molecular target: Aryl hydrocarbon receptor (Homo sapiens) (UniProt P35869); test: ATG_Ahr_CIS: Attagene CIS-FACTORIAL HepG2 Assay for human Aryl Hydrocarbon Receptor (Ahr) (AID 2282930); settings: HepG2 AhR cis-factorial reporter transcription; actives raise or lower the signal
Procedure, shortened: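 HepG2 cells transiently transfected with cis-element-driven multiplexed reporter transcription units; endogenous transcription factor activity measured as reporter mRNA 24 h after dosing. RT-PCR, 6-FAM labelling, HpaI digestion, capillary electrophoresis; bidirectional fitting versus DMSO baseline.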

[6] = ATG_AP_1_CIS: Attagene CIS-FACTORIAL HepG2 Assay for human Activator Protein 1 (AP-1) (AID 2282931); settings: HepG2 Attagene cis-factorial AP-1 reporter mRNA; actives raise or lower the signal
Procedure, shortened: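 HepG2, transient cis-reporter transfection; 24 h; readout RT-PCR/CE fluorescence; DMSO baseline, gain and loss fitted.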

[7] = ATG_AP_2_CIS: Attagene CIS-FACTORIAL HepG2 Assay for human Activator Protein 2 (AP-2) (AID 2282932); settings: HepG2 AP-2 cis-reporter, Attagene transcription factor profiling; actives raise or lower the signal
Procedure, shortened: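 Cells (HepG2) transfected with promoter-driven reporter constructs, treated 24 h. Total RNA reverse-transcribed, reporter cDNA PCR-amplified, FAM-labelled by primer extension, digested, resolved by capillary electrophoresis. Activity fitted both directions versus DMSO.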

[8] = ATG_BRE_CIS: Attagene CIS-FACTORIAL HepG2 Assay for human Bone Morphogenetic Protein (BMP) Response Element (BRE) (AID 2282933); settings: HepG2 BMP response element reporter, Attagene transcription factor profiling; actives raise or lower the signal
Procedure, shortened: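 HepG2 cells transiently transfected with multiplexed cis-element reporter units were dosed with chemical for 24 h. Reporter mRNA was measured by RT-PCR with fluorescent labelling, HpaI digestion and capillary electrophoresis; bidirectional fitting relative to DMSO.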

[9] = molecular target: Retinoic acid receptor alpha (Homo sapiens) (UniProt P10276); test: ATG_DR5_RAR_CIS: Attagene CIS-FACTORIAL HepG2 Assay for human Retinoic Acid Receptor Alpha (RARE), DR5 submotif (AID 2282934); settings: HepG2 Attagene cis-factorial RARE DR5 reporter, mRNA; actives raise or lower the signal;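 as to AC50: reporter responds to endogenous RAR alpha beta and gamma in HepG2 not RARA alone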
Procedure, shortened: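 HepG2 cells transiently transfected with multiplexed reporter units under cis (DR5 RARE) promoters, so endogenous transcription factor activity is measured. After 24 h compound exposure, reporter mRNA is quantified by RT-PCR with fluorescent labelling and capillary electrophoresis; bidirectional fitting versus DMSO.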

[10] = molecular target: Transcription factor E2F1 (Homo sapiens) (UniProt Q01094); test: ATG_E2F_CIS: Attagene CIS-FACTORIAL HepG2 Assay for human E2F Transcription Factor 1 (AID 2282935); settings: HepG2 Attagene cis-reporter, E2F reporter RNA transcripts; actives raise or lower the signal
Procedure, shortened: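 First, HepG2 cells were transfected with reporter transcription units. Next, they were dosed for 24 h. Then RNA was isolated, converted to cDNA, PCR-amplified, FAM-labeled, HpaI-digested and analyzed by capillary electrophoresis.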

Measured: AC50

CCAAT/enhancer-binding protein beta (Homo sapiens), sequence (P17676 whole entry, looked up): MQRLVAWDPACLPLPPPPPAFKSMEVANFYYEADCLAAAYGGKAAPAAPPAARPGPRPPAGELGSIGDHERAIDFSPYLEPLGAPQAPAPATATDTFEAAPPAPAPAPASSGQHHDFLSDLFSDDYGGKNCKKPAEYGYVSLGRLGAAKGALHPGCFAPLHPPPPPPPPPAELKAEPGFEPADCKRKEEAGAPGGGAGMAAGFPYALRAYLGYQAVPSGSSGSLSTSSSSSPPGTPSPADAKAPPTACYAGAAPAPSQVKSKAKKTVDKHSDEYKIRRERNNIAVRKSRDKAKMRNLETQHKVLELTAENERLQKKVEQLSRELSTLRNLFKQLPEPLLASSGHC
Aryl hydrocarbon receptor (Homo sapiens), sequence (P35869 whole entry, looked up): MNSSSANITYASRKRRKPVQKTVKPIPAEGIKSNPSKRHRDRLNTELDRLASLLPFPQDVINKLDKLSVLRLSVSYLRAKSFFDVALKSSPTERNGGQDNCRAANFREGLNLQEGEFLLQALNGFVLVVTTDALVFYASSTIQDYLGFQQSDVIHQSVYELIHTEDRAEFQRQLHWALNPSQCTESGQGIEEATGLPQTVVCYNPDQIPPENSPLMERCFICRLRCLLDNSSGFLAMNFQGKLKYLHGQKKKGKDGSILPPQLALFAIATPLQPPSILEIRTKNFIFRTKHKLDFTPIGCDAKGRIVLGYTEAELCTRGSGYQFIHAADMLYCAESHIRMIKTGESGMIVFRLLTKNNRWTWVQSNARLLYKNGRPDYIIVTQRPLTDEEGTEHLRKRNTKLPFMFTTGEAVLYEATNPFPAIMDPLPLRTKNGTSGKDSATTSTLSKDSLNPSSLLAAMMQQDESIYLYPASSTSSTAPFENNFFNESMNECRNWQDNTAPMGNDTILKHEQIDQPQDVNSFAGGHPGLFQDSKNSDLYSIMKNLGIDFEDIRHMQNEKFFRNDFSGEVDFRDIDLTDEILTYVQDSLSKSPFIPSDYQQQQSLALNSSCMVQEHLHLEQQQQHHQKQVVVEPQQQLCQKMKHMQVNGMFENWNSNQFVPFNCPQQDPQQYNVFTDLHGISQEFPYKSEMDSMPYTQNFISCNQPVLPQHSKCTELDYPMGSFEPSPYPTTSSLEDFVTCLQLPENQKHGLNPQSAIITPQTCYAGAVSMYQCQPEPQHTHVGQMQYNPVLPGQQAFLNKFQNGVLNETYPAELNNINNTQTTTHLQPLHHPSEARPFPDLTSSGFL
Transcription factor E2F1 (Homo sapiens), sequence (Q01094 whole entry, looked up): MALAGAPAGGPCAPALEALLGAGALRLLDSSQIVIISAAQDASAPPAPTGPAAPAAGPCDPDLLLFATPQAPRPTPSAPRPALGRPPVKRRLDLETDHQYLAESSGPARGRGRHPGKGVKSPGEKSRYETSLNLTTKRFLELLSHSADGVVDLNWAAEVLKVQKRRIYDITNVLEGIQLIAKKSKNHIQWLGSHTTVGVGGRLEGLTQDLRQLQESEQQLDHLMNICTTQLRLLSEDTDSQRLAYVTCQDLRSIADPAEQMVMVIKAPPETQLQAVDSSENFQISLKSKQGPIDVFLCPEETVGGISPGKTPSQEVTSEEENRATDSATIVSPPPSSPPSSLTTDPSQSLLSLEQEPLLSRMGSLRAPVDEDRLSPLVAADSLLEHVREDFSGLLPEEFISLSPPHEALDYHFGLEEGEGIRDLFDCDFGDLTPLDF
Retinoic acid receptor alpha (Homo sapiens), sequence (P10276 whole entry, looked up): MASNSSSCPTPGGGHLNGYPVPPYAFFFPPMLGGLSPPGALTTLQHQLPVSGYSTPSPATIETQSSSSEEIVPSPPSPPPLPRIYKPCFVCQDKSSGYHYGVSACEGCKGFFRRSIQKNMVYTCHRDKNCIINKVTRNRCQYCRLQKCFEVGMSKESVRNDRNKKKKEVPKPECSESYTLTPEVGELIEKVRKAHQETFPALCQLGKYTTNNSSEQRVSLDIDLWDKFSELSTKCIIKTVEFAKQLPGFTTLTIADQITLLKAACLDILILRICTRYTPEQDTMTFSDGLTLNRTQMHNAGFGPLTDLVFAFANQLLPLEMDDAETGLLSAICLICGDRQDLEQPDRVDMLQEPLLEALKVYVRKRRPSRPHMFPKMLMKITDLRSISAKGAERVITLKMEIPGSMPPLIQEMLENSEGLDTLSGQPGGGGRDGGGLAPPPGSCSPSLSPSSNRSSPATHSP

OCCO
inactive: all assays above

C[C@]12CC[C@@H]3c4ccc(O)cc4CC[C@H]3[C@@H]1CC[C@H]2O
inactive: [1] | [2] | [4] | [5] | [8] | [9]
active: [3] 27.5 µM [middle of 4 runs] | [5] 49 µM | [9] 5.92 µM

CC(=O)N1CCN(c2ccc(OC[C@H]3CO[C@](Cn4ccnc4)(c4ccc(Cl)cc4Cl)O3)cc2)CC1
inactive: [2] | [7] | [9] | [10]
active: [1] 20.7 µM | [3] 44.4 µM | [4] 43.9 µM | [5] 0.412 µM | [6] 43.5 µM | [8] 28.6 µM

c1ccc2n[nH]nc2c1
active: [5] 51.9 µM
inactive: [1] | [2] | [3] | [4] | [5] | [8] | [9] | [10]

Clc1ccccc1C(c1ccccc1)(c1ccccc1)n1ccnc1
inactive: [1] | [2] | [9]
active: [3] 17.8 µM | [4] 1.48 µM | [5] 3.01 µM | [6] 10.4 µM | [8] 11.1 µM

O=C(OCCCCCCOC(=O)c1ccccc1)c1ccccc1
not listed: [6] | [10]
inactive: all other assays above

CCO[Si](CCCNC(N)=O)(OCC)OCC
not listed: [6] | [7] | [10]
inactive: all other assays above

CCN(Cc1cccc(S(=O)(=O)O)c1)c1ccc(C(=C2C=CC(=[N+](CC)Cc3cccc(S(=O)(=O)O)c3)C=C2)c2ccccc2S(=O)(=O)[O-])cc1
not listed: [6] | [7] | [10]
inactive: all other assays above

CCCCCCCCOc1ccc(C(=O)c2ccccc2)c(O)c1
active: [5] 59.1 µM
not listed: [6]
inactive: all other assays above

C[C@]12CC[C@@H]3c4ccc(O)cc4CC[C@H]3[C@@H]1CCC2=O
not listed: [5] | [6] | [9]
inactive: all other assays above
